# Where a name gives a salt, the structure may show the parent alone.
# System: U2932 parental
# Experiment: cell proliferation relative to vehicle (% of vehicle); higher = less growth inhibition
# Conditions: 50 nM; 72 h
# How it was run: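 Growth medium with 10% FBS at 37°C and 5% CO2 was used to culture U2932, an ABC-DLBCL line, in parental form and as two clones rendered resistant to an ETS-targeting agent by repeated exposure over almost a year. These cells received compounds from a 348-member targeted inhibitor library at 500 nM or 50 nM for 72 h, followed by 4 h of MTT, a 25% SDS stop and an absorbance read on a Cytation 3. The percentage of proliferating cells is reported relative to DMSO vehicle.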
row,SMILES,cell proliferation
1,O=C1NC(=O)C(c2ccccc2[N+](=O)[O-])=C1Nc1ccc(O)c(Cl)c1,108
2,C[S+]([O-])c1ccc(-c2nc(-c3ccc(F)cc3)c(-c3ccncc3)[nH]2)cc1 (centres undefined),106
3,CCC[C@H](Nc1nc(-c2ccc(NC(=O)NCC)c(OC)c2)ncc1C)c1cccnc1 [CYT997 (Lexibulin)],10.4
4,CC1(C)CNc2cc(NC(=O)c3cccnc3NCc3ccncc3)ccc21 [Motesanib Diphosphate (AMG-706)],97.4
5,Cc1nnc(C(C)C)n1C1C[C@H]2CC[C@@H](C1)N2CC[C@H](NC(=O)C1CCC(F)(F)CC1)c1ccccc1 (stereo in doubt) [Maraviroc],88
6,Nc1ccc(C(=O)Nc2cccc(-c3nc(N4CCOCC4)c4oc5ncccc5c4n3)c2)cn1,102
7,CCCC(CCC)C(=O)O [Valproic acid sodium salt (Sodium valproate)],106
8,N#Cc1c(Oc2ccc(F)c(NC(=O)Cc3cccc(C(F)(F)F)c3)c2)ccc2nc(NC(=O)C3CC3)sc12,95.9
9,Oc1ccc(/C=C/c2cc(O)cc(O)c2)cc1 [Resveratrol],103
10,CC1(C)CCC(CN2CCN(c3ccc(C(=O)NS(=O)(=O)c4ccc(NCC5CCOCC5)c([N+](=O)[O-])c4)c(Oc4cnc5[nH]ccc5c4)c3)CC2)=C(c2ccc(Cl)cc2)C1,90.7
11,"CO[C@H]1C[C@@H]2CC[C@@H](C)[C@@](O)(O2)C(=O)C(=O)N2CCCC[C@H]2C(=O)O[C@H]([C@H](C)C[C@@H]2CC[C@@H](OP(C)(C)=O)[C@H](OC)C2)CC(=O)[C@H](C)/C=C(\C)[C@@H](O)[C@@H](OC)C(=O)[C@H](C)C[C@H](C)/C=C/C=C/C=C/1C [Ridaforolimus (Deforolimus, MK-8669)]",56.4
12,CCC(C)(C)C(=O)O[C@H]1C[C@@H](C)C=C2C=C[C@H](C)[C@H](CC[C@@H]3C[C@@H](O)CC(=O)O3)[C@H]21 [Simvastatin],90.5
13,Cc1cc(CS(=O)(=O)c2ccccc2)cc(OCc2ccc(CN3CCC[C@@H]3CO)cc2)c1,97.2
14,Cn1c(Nc2ccc(C(F)(F)F)cc2)nc2cc(Oc3ccnc(-c4ncc(C(F)(F)F)[nH]4)c3)ccc21,95.6
15,"CC[C@H](Nc1ncnc2[nH]cnc12)c1nc2cccc(F)c2c(=O)n1-c1ccccc1 [CAL-101 (Idelalisib, GS-1101)]",92.6
16,"COc1cc(F)c(F)c(Nc2ccc(I)cc2F)c1NS(=O)(=O)C1(C[C@H](O)CO)CC1 [Refametinib (RDEA119, Bay 86-9766)]",92.8
17,CC(=O)Nc1cccc(-n2c(=O)n(C3CC3)c(=O)c3c(Nc4ccc(I)cc4F)n(C)c(=O)c(C)c32)c1,92.9
18,O=C(O)CCNc1cc(N2CCc3ccccc3CC2)nc(-c2ccccn2)n1,99.3
19,C[C@@H]1CCN(C(=O)CC#N)C[C@@H]1N(C)c1ncnc2[nH]ccc12,109
20,COc1ccc(-c2ccc3ncc4c(c3c2)n(-c2ccc(N3CCNCC3)c(C(F)(F)F)c2)c(=O)n4C)cn1,19.7

row,SMILES,cell proliferation
1,Clc1ccc(C2(c3ccc(-c4cn[nH]c4)cc3)CCNCC2)cc1,93
2,O=C(CCCCCCNC(=O)c1cnc(N(c2ccccc2)c2ccccc2)nc1)NO [Rocilinostat (ACY-1215)],98.5
3,CCCCCCCCCCCC1=C(O)C(=O)C=C(O)C1=O [Embelin],100
4,COc1cc2ncnc(Oc3ccc(CC(=O)Nc4cnn(C(C)C)c4)cc3)c2cc1OC,97.7
5,C[C@H](NC(=O)/C(C#N)=C/c1cccc(Br)n1)c1ccccc1,105
6,CO[C@H]1C[C@@H]2CC[C@@H](C)[C@@](O)(O2)C(=O)C(=O)N2CCCC[C@H]2C(=O)O[C@H]([C@H](C)C[C@@H]2CC[C@@H](OC(=O)C(C)(CO)CO)[C@H](OC)C2)CC(=O)[C@H](C)/C=C(\C)[C@@H](O)[C@@H](OC)C(=O)[C@H](C)C[C@H](C)/C=C/C=C/C=C/1C,59.6
7,CNC(=O)c1ccccc1Sc1ccc2c(/C=C/c3ccccn3)n[nH]c2c1 [Axitinib],95.6
8,CCOC(=O)c1[nH]c2cc(Cl)ccc2c1C(C(=O)NC(C)(C)C)N(C=O)Cc1ccc(Cl)cc1 (centres undefined),97.7
9,O=C(NC[C@H](O)CO)c1ccncc1Nc1ccc(I)cc1F,92.2
10,NC(=O)c1cccc2cn(-c3ccc([C@@H]4CCCNC4)cc3)nc12 [MK-4827(Niraparib) tosylate],92.5
11,CC(C)N(CCCNC(=O)Nc1ccc(C(C)(C)C)cc1)C[C@H]1O[C@@H](n2cc(Br)c3c(N)ncnc32)[C@H](O)[C@@H]1O,96.7
12,O=C(O)CC[C@H]1CC[C@@](c2cc(F)ccc2F)(S(=O)(=O)c2ccc(Cl)cc2)CC1,93.5
13,Clc1ccc(Nc2nnc(Cc3ccncc3)c3ccccc23)cc1 [Vatalanib (PTK787) 2HCl],93.1
14,C=CCc1ccc(O)c(-c2ccc(O)c(CC=C)c2)c1 [Honokiol],100
15,O=C(O)C(=O)O.[NH-][C@@H]1CCCC[C@H]1[NH-].[Pt+2] [Oxaliplatin],96.8
16,CN1CCC(CNc2ccc3ncc(-c4cccc(OC(F)(F)F)c4)n3n2)CC1 [SGI-1776 free base],95.5
17,O=c1ncccn1[C@@H]1O[C@H](CO)[C@@H](O)[C@H]1O [Zebularine],105
18,COc1cc(Nc2ncc(F)c(Nc3ccc4c(n3)N(COP(=O)(O)O)C(=O)C(C)(C)O4)n2)cc(OC)c1OC [Fostamatinib (R788)],96.7
19,Oc1cccc(-c2nc(N3CCOCC3)c3oc4ncccc4c3n2)c1,92.1

# Reference: the supplement of paper PMC13172266
